Measurements: the supplement of paper PMC12494721
Where a name gives a salt, the structure may show the parent alone.

Experiments:
Conditions in all cases: incubation time: 27 h, anaerobic, 37 °C;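 for the amine columns active = adjusted P below 0.05 in both replicates with a change the same way and a mean fold change under 0.8 or over 1.25; inactive = the rest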
[1] = system: Clostridium sporogenes DSM 1664; test: growth (OD595) fold change vs plate DMSO controls (fold change (ratio)); higher = more growth
Method in brief: (§1)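 Growth is calculated as fold change against the median of the DMSO control wells on each plate. Readings at 595 nm from anaerobic mGAM cultures (96-well, 27 h, 37 °C) were blank-subtracted, background-corrected with 20 µM compound solutions in water, and converted to OD by a calibration factor of 5. Fold changes above 1.5 were recorded as NA, and results are means of 2 biological replicates.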

Escherichia coli IAI1 [2] = test: as above
Method in brief: as §1

[3] = system: Klebsiella aerogenes DSM 30053; test: as above
Method in brief: as §1

[4] = system: Ruminococcus gnavus DSM 108212; test: as above
Method in brief: as §1

[5] = system: Klebsiella aerogenes DSM 30053; test: fold change of Histamine concentration vs plate DMSO controls (fold change (ratio)); higher = more amine produced, active = hit call of the paper (significant change in both replicates, either direction)
Method in brief: (§2)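 In 80 µL wells, cultures of four gut bacterial strains in mGAM started at OD 0.1 before a 1:1 dilution and grew anaerobically at 37 °C for 27 h. Compounds were added to 20 µM final, except sweeteners at 50 µM final. After extraction of whole cultures with cold acetonitrile/methanol plus 0.1% formic acid and centrifugation, amines were measured by LC–triple-quadrupole MS in dynamic MRM mode against external calibration curves, with within-batch drift correction. Values give fold change over DMSO controls on the same plate, averaged across 2 biological replicates.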

[6] = system: Clostridium sporogenes DSM 1664; test: fold change of Tryptamine concentration vs plate DMSO controls (fold change (ratio)); higher = more amine produced, active = hit call of the paper (significant change in both replicates, either direction)
Method in brief: as §2

[7] = system: Ruminococcus gnavus DSM 108212; test: as above
Method in brief: as §2

Escherichia coli IAI1 [8] = test: fold change of Putrescine concentration vs plate DMSO controls (fold change (ratio)); higher = more amine produced, active = hit call of the paper (significant change in both replicates, either direction)
Method in brief: as §2

[9] = system: Klebsiella aerogenes DSM 30053; test: as above
Method in brief: as §2

Escherichia coli IAI1 [10] = test: fold change of Cadaverine concentration vs plate DMSO controls (fold change (ratio)); higher = more amine produced, active = hit call of the paper (significant change in both replicates, either direction)
Method in brief: as §2

[11] = system: Klebsiella aerogenes DSM 30053; test: as above
Method in brief: as §2

[12] = system: Ruminococcus gnavus DSM 108212; test: fold change of 2-Phenylethylamine concentration vs plate DMSO controls (fold change (ratio)); higher = more amine produced, active = hit call of the paper (significant change in both replicates, either direction)
Method in brief: as §2

| SMILES | growth [1] | growth (Escherichia coli IAI1 [2]) | growth [3] | growth [4] | fold change of Histamine concentration [5] | fold change of Tryptamine concentration [6] | fold change of Tryptamine concentration [7] | fold change of Putrescine concentration (Escherichia coli IAI1 [8]) | fold change of Putrescine concentration [9] | fold change of Cadaverine concentration (Escherichia coli IAI1 [10]) | fold change of Cadaverine concentration [11] | fold change of 2-Phenylethylamine concentration [12] |
| --- | --- | --- | --- | --- | --- | --- | --- | --- | --- | --- | --- | --- |
| CCCc1cc(C(N)=S)ccn1 [Prothionamide] (20 µM) | 1.09 | 1.15 | 0.999 | 0.999 | 1.01 (inactive) | 0.998 (inactive) | 0.977 (inactive) | 1.18 (inactive) | 0.982 (inactive) | 1.01 (inactive) | 0.999 (inactive) | 0.946 (inactive) |
| O=C1CC2(CCCC2)CC(=O)N1CCCCN1CCN(c2ncccn2)CC1 [Buspirone hydrochloride] (20 µM) | 0.958 | 1.07 | 0.968 | 0.992 | 1.09 (inactive) | 1.05 (inactive) | 1.05 (inactive) | 1.02 (inactive) | 1.01 (inactive) | 1.05 (inactive) | 0.99 (inactive) | 1.05 (inactive) |
| O=C(O)CCNC(=O)c1ccc(/N=N/c2ccc(O)c(C(=O)O)c2)cc1 [Balsalazide disodium salt] (20 µM) | 1 | 1 | 1.02 | 0.934 | 0.892 (inactive) | 0.993 (inactive) | 1.21 (inactive) | 0.893 (inactive) | 1.01 (inactive) | 0.963 (inactive) | 1.11 (inactive) | 1.51 (active) |
| CC(C)n1c(/C=C/C(O)CC(O)CC(=O)O)c(-c2ccc(F)cc2)c2ccccc21 (stereo not drawn) [Fluvastatin sodium salt] (20 µM) | 0.95 | 0.995 | 0.987 | 0.918 | 0.914 (inactive) | 0.881 (inactive) | 1.04 (inactive) | 1.02 (inactive) | 1.05 (inactive) | 1.07 (inactive) | 1.03 (inactive) | 0.984 (inactive) |
| Cc1ccc(S(=O)(=O)NC(=O)NN2CC3CCCC3C2)cc1 (stereo not drawn) [Gliclazide] (20 µM) | 1.15 | 1.06 | 0.986 | 0.999 | 1.04 (inactive) | 1.06 (inactive) | 1.12 (inactive) | 0.995 (inactive) | 1 (inactive) | 0.883 (inactive) | 1 (inactive) | 1.12 (inactive) |
| CC(Cc1cccc(C(F)(F)F)c1)NCCOC(=O)c1ccccc1 (stereo not drawn) [Benfluorex] (20 µM) | 1.08 | 0.988 | 0.966 | 0.795 | 1.02 (inactive) | 0.988 (inactive) | 0.786 (active) | 1.06 (inactive) | 1 (inactive) | 0.975 (inactive) | 0.99 (inactive) | 0.797 (inactive) |
| CCCNC(C)C(=O)Nc1ccccc1C (stereo not drawn) [Prilocaine hydrochloride] (20 µM) | 0.947 | 0.973 | 1.02 | 0.708 | 1.07 (inactive) | 0.934 (inactive) | 1.02 (inactive) | 1.01 (inactive) | 1.02 (inactive) | 0.993 (inactive) | 0.988 (inactive) | 1 (inactive) |
| N[C@@H](CSCCCO)C(=O)O [Fudosteine] (20 µM) | 0.96 | 1.05 | 1.01 | 1.14 | 0.977 (inactive) | 0.939 (inactive) | 1 (inactive) | 1.05 (inactive) | 1.02 (inactive) | 0.981 (inactive) | 1.01 (inactive) | 1.03 (inactive) |
| Cc1ccc2c(c1)c1c3n2CCNC3CCC1 (stereo not drawn) [Pirlindole mesylate] (20 µM) | 0.975 | 1.06 | 0.98 | 1 | 0.963 (inactive) | 0.987 (inactive) | 1.05 (inactive) | 1.06 (inactive) | 1 (inactive) | 1.01 (inactive) | 1 (inactive) | 1.08 (inactive) |
| CCN(CC)CCOCCOC(=O)C(CC)(CC)c1ccccc1 [Oxeladin citrate] (20 µM) | 1.05 | 0.997 | 1 | 1.01 | 0.957 (inactive) | 1.01 (inactive) | 0.889 (inactive) | 1.01 (inactive) | 1.02 (inactive) | 1.01 (inactive) | 0.994 (inactive) | 0.865 (inactive) |
| CC1(C)O[C@@H]2C[C@H]3[C@@H]4C[C@H](F)C5=CC(=O)C=C[C@]5(C)[C@@]4(F)[C@@H](O)C[C@]3(C)[C@]2(C(=O)CO)O1 [Fluocinolone acetonide] (20 µM) | 1.13 | 1.04 | 1.01 | 0.973 | 1.06 (inactive) | 1.02 (inactive) | 0.996 (inactive) | 1.05 (inactive) | 1.04 (inactive) | 1.05 (inactive) | 1 (inactive) | 0.976 (inactive) |
| Nc1ccc(S(=O)(=O)Nc2ccnn2-c2ccccc2)cc1 [Sulfaphenazole] (20 µM) | 1.01 | 1.11 | 1.04 | 1.11 | 0.99 (inactive) | 0.977 (inactive) | 0.994 (inactive) | 1.04 (inactive) | 1.03 (inactive) | 1.04 (inactive) | 1.02 (inactive) | 0.95 (inactive) |
| CC[C@H]1OC(=O)[C@H](C)[C@@H](O[C@H]2C[C@@](C)(OC)[C@@H](O)[C@H](C)O2)[C@H](C)[C@@H](O[C@@H]2O[C@H](C)C[C@H](N(C)C)[C@H]2O)[C@](C)(O)C[C@@H](C)CN(C)[C@H](C)[C@@H](O)[C@]1(C)O [Azithromycin] (20 µM) | 0 | 0.212 | 0.39 | 0.162 | 0.0612 (active) | 0.0425 (active) | 0.0983 (active) | 0.366 (inactive) | 0.425 (active) | 0.633 (active) | 0.99 (inactive) | 0.115 (active) |
| CN(C)CCC[C@@]1(c2ccc(F)cc2)OCc2cc(C#N)ccc21 [Escitalopram oxalate] (20 µM) | 0.99 | 0.986 | 1.11 | 0.828 | 1.02 (inactive) | 0.971 (inactive) | 1.01 (inactive) | 1.01 (inactive) | 1.02 (inactive) | 0.993 (inactive) | 1.02 (inactive) | 0.965 (inactive) |
| COC(=O)Nc1nc2cc([S+]([O-])c3ccccc3)ccc2[nH]1 (stereo not drawn) [Oxfendazole] (20 µM) | 0.943 | 1.04 | 1.01 | 0.99 | 1.01 (inactive) | 1.01 (inactive) | 1.04 (inactive) | 0.99 (inactive) | 1.04 (inactive) | 0.981 (inactive) | 1.04 (inactive) | 0.999 (inactive) |
| CN(C)CCC(c1ccc(Br)cc1)c1ccccn1 (stereo not drawn) [Brompheniramine maleate] (20 µM) | 0.959 | 1.17 | 1.07 | 1.17 | 0.891 (inactive) | 1.2 (inactive) | 1.1 (inactive) | 0.981 (inactive) | 0.943 (inactive) | 1.2 (inactive) | 1.03 (inactive) | 1.14 (inactive) |
| OC(CCN1CCCCC1)(c1ccccc1)C1CC2C=CC1C2 (stereo not drawn) [Biperiden hydrochloride] (20 µM) | 1.01 | 1.01 | 1.17 | 0.975 | 0.911 (inactive) | 0.995 (inactive) | 0.916 (inactive) | 1.04 (inactive) | 0.999 (inactive) | 0.899 (inactive) | 1.01 (inactive) | 0.935 (inactive) |
| CCN1CCN(c2cc3c(cc2F)c(=O)c(C(=O)O)cn3C2CC2)CC1 [Enrofloxacin] (20 µM) | 0.0184 | 0.0344 | 0.107 | 1.29 | 0.0794 (active) | 0.0498 (active) | 0.982 (inactive) | 0.658 (inactive) | 0.619 (active) | 0.204 (active) | 0.938 (inactive) | 1.05 (inactive) |
| CC(=O)SCC(Cc1ccccc1)C(=O)NCC(=O)OCc1ccccc1 (stereo not drawn) [Racecadotril] (20 µM) | 1.06 | 1 | 0.986 | 0.929 | 0.978 (inactive) | 0.941 (inactive) | 1.01 (inactive) | 0.991 (inactive) | 0.991 (inactive) | 0.985 (inactive) | 0.999 (inactive) | 0.954 (inactive) |
| C=CCSCC1Nc2cc(Cl)c(S(N)(=O)=O)cc2S(=O)(=O)N1 (stereo not drawn) [Althiazide] (20 µM) | 1.06 | 1.11 | 1.01 | 1.02 | 0.981 (inactive) | 1.03 (inactive) | 1.24 (inactive) | 1.21 (inactive) | 1.03 (inactive) | 1.06 (inactive) | 1.12 (inactive) | 1.66 (active) |
| CC[C@H]1OC(=O)[C@H](C)[C@@H](O[C@H]2C[C@@](C)(OC)[C@@H](O)[C@H](C)O2)[C@H](C)[C@@H](O[C@@H]2O[C@H](C)C[C@H](N(C)C)[C@H]2O)[C@](C)(O)C[C@@H](C)[C@@H]2N[C@@H](COCCOC)O[C@H]([C@H]2C)[C@]1(C)O [Dirithromycin] (20 µM) | 0.228 | 0.961 | 0.964 | 0.419 | 0.987 (inactive) | 0.0683 (active) | 0.134 (active) | 0.956 (inactive) | 0.991 (inactive) | 0.998 (inactive) | 1.01 (inactive) | 0.146 (active) |
| c1ccc2cc3ccccc3cc2c1 [Anthracene] (20 µM) | 1.03 | 1.04 | 0.993 | 0.985 | 1.03 (inactive) | 1.03 (inactive) | 1.02 (inactive) | 1.01 (inactive) | 0.986 (inactive) | 0.976 (inactive) | 1.02 (inactive) | 0.963 (inactive) |
| CO[C@H]1/C=C/O[C@@]2(C)Oc3c(C)c(O)c4c(O)c(c5c(nc6cc(C)ccn65)c4c3C2=O)NC(=O)/C(C)=C\C=C\[C@H](C)[C@H](O)[C@@H](C)[C@@H](O)[C@@H](C)[C@H](OC(C)=O)[C@@H]1C [Rifaximin] (20 µM) | 0.00823 | 0.438 | 0.844 | 0.306 | 1.15 (inactive) | 0.0445 (active) | 0.144 (active) | 0.996 (inactive) | 0.651 (active) | 1.53 (active) | 1.04 (inactive) | 0.149 (active) |
| O=C1c2ccccc2C(=O)C1c1ccccc1 [Phenindione] (20 µM) | 1.17 | 0.963 | 0.969 | 1.07 | 1.08 (inactive) | 1 (inactive) | 1.01 (inactive) | 0.958 (inactive) | 1 (inactive) | 0.984 (inactive) | 0.976 (inactive) | 0.977 (inactive) |
